7 compounds from PubChem BioAssay can be followed below.

The structures appear in SMILES notation. The source made the active and inactive calls.

The subject of assay [1] is PRMT1 (protein arginine N-methyltransferase 1). Nature of the assay: PRMT1 binders on small-molecule microarrays, primary screen, biochemical, small-molecule microarray, 635 nm fluorescence (AID 1088).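 Also: binding of Prmt1 protein to compounds spotted on small-molecule microarray slides.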 The settings on record: small-molecule microarray binding, higher = more signal.
Assay [2] in a line: yeast growth modulation, basal conditions, primary screen, YJM789 clinical isolate, OD600, 24 h (AID 1089).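 Also: growth of clinical yeast isolate S. cerevisiae YJM 789 seeded 1000 cells per well; test concentration not given here.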 The settings on record: S. cerevisiae YJM789 growth, higher = more signal, called active from +8 up or from −8 down.
A short description of assay [3]: fission yeast growth modulation, primary screen, strain 972, OD600, 24 h, no modulator (AID 1090).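 Also: basal condition with compound alone and no growth modifier present; test concentration not given here.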 The settings on record: S. pombe 972 growth, higher = more signal, called active from +8 up or from −8 down.
Assay [4] in a line: S. cerevisiae growth modulation with rapamycin, primary screen, strain BY4716, OD600, 96 h (AID 1091). Also: test concentration not given here. The following applies: higher = more signal, called active from +8 up or from −8 down.
Assay [5] deals with Torsin-1A-interacting protein 2 (Homo sapiens) (UniProt Q8NFQ8). Nature of the assay: LULL1 binders on small-molecule microarray, primary screen, cell lysate, human LULL1 lysate, 635/667 nm fluorescence (AID 1092).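 Also: probe is lysate of COS7 cells overexpressing human LULL1; score merges per-feature 667 nm fluorescence with signal-to-noise.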 The settings on record: hLULL1 lysate binding, 635 nm fluorescence, higher = more signal.
Assay [6] in a line: E. coli growth modulation, two-sided OD650, primary screen, E. coli filamentation project, strain DRC41, 24 h (AID 1093).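 Also: MC1000 strain lacking acrAB efflux and sulA so SOS filamentation is blocked; test concentration not given here.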 The following applies: OD650, 24 h, higher = more signal, called active from +8 up or from −8 down.
Assay [7] can be described thus: small-molecule microarray binders of probe aLefty2, primary screen, biochemical, biotinylated probe, 635/667 nm fluorescence (AID 1094).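 Also: score merges spot fluorescence near 667 nm with spot signal-to-noise ratio.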 The settings on record: higher = more signal.
Assay [8] relates to Noggin (protein binding on small-molecule microarray). Nature of the assay: Noggin binders on small-molecule microarray, primary screen, biochemical, 635/667 nm fluorescence (AID 1095).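 Also: score merges 667 nm feature fluorescence with signal to noise over triplicate slides.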 The settings on record: 635 nm fluorescence, higher = more signal.
Assay [9] addresses Neurogenic locus notch homolog protein 3 (Homo sapiens) (UniProt Q9UM47). In words: NOTCH3 binders on small-molecule microarray, primary screen, biochemical, 635/667 nm fluorescence (AID 1096). The following applies: NOTCH3 binding, 635 nm fluorescence, higher = more signal.
Assay [10] in a line: small-molecule microarray binders of probe aEGFR, primary screen, biochemical, biotinylated probe, 635/667 nm fluorescence (AID 1097).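 Also: probe is a biotinylated anti-EGFR antibody binding compounds printed on slides; score combines fluorescence near 667 nm and signal to noise of each spot.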 The following applies: higher = more signal.
Assay [11] has as its system Plasmodium falciparum Sir2 (PF13_0152, Sir2A). Nature of the assay: pfSir2 binders on small-molecule microarrays, primary screen, biochemical, small-molecule microarray, 635 nm fluorescence (AID 1098).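 Also: score merges spot fluorescence intensity with its signal-to-noise ratio.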 The settings on record: small-molecule microarray binding, fluorescence 635 nm; higher = more signal.
Assay [12] in a line: small-molecule microarray binders of probe aDKK1, primary screen, biochemical, biotinylated probe, 635/667 nm fluorescence (AID 1099).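 Also: score merges 667nm spot fluorescence with signal to noise across triplicate slides; reference of the scale not given here.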 The following applies: higher = more signal.
The nature of assay [13]: small-molecule microarray binders of probe aCHRDL2, primary screen, biochemical, biotinylated probe, 635/667 nm fluorescence (AID 1100). The settings on record: higher = more signal.
Assay [14] in a line: splicing luciferase reporter signal modulators, primary screen, spliceosome inhibition project, cell-based, HEK293, splice +/- reporter (AID 1101).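 Also: HEK293 cells carrying a splicing-competent luciferase reporter gene; test concentration not given here.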 The settings on record: luminescence, 24 h, higher = more signal, called active from +8 up or from −8 down.
In assay [15] the target is Fibroblast growth factor 10 (Homo sapiens) (UniProt O15520). In words: FGF10 binders on small-molecule microarrays, primary screen, biochemical, small-molecule microarray, 635 nm fluorescence (AID 1102). The following applies: FGF10 binding, fluorescence 635 nm, higher = more signal.
In assay [16] the test system is glycogen synthase kinase-3 (GSK3A per assay name; protocol says GSK3B). In words: GSK3 binders on small-molecule microarrays, primary screen, biochemical, small-molecule microarray, 635 nm fluorescence, GSK3A (AID 1103). Also: the record names both GSK3A and GSK3B. The following applies: small-molecule microarray binding, fluorescence 635 nm; higher = more signal.
Assay [17] addresses Epidermal growth factor receptor (Homo sapiens) (UniProt P00533). Nature of the assay: EGFR binders on small-molecule microarrays, primary screen, biochemical, small-molecule microarray, 635 nm fluorescence (AID 1104).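 Also: score merges 667 nm emission intensity with spot signal to noise over triplicate slides.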 The following applies: EGFR binding, higher = more signal.
Assay [18] addresses Follistatin-related protein 3 (Homo sapiens) (UniProt O95633). Nature of the assay: FSTL3 binders on small-molecule microarrays, primary screen, biochemical, small-molecule microarray, 635 nm fluorescence (AID 1105).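 Also: score merges emission near 667 nm and signal to noise per printed spot across three slides.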 The settings on record: FSTL3 binding, higher = more signal.
For assay [19], the target named is Dickkopf-related protein 1 (Homo sapiens) (UniProt O94907). Nature of the assay: DKK1 binders on small-molecule microarrays, primary screen, biochemical, small-molecule microarray, 635 nm fluorescence scan (AID 1106).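 Also: score merges emission near 667 nm with signal to noise over three replicate slides.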 The settings on record: DKK1 binding, higher = more signal.
The test system of assay [20] is Inhibin beta A chain (activin A). In words: INHBA (activin A) binders on microarrays, primary screen, biochemical, small-molecule microarray, 635 nm fluorescence scan (AID 1107).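 Also: mouse activin A protein probed at 4.33 µg/mL on printed slides; score merges bound-protein fluorescence near 667 nm with spot signal-to-noise.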 The settings on record: small-molecule microarray binding, higher = more signal.

Chain of Follistatin-related protein 3 (Homo sapiens) (O95633 whole entry, looked up): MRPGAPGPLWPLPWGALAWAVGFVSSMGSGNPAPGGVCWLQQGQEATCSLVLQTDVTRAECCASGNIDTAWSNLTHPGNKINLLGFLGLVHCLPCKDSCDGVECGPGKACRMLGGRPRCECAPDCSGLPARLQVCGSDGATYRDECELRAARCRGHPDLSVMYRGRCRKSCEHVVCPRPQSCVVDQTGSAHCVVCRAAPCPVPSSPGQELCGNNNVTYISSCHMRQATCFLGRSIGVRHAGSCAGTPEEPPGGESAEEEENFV
Chain of Dickkopf-related protein 1 (Homo sapiens) (O94907 whole entry, looked up): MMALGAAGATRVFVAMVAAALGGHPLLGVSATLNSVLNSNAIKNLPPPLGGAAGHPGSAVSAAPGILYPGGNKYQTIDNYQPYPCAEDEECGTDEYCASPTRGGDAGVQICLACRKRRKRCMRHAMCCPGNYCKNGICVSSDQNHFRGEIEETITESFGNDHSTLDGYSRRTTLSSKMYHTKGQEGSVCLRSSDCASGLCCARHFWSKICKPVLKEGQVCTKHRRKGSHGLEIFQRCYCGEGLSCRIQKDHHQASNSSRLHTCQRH
Chain of Fibroblast growth factor 10 (Homo sapiens) (O15520 whole entry, looked up): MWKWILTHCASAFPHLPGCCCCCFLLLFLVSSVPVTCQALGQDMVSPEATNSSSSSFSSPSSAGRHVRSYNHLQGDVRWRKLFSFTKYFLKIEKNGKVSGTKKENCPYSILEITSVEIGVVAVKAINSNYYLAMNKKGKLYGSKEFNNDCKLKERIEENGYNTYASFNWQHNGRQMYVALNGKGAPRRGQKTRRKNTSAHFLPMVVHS
Chain of Torsin-1A-interacting protein 2 (Homo sapiens) (Q8NFQ8 whole entry, looked up): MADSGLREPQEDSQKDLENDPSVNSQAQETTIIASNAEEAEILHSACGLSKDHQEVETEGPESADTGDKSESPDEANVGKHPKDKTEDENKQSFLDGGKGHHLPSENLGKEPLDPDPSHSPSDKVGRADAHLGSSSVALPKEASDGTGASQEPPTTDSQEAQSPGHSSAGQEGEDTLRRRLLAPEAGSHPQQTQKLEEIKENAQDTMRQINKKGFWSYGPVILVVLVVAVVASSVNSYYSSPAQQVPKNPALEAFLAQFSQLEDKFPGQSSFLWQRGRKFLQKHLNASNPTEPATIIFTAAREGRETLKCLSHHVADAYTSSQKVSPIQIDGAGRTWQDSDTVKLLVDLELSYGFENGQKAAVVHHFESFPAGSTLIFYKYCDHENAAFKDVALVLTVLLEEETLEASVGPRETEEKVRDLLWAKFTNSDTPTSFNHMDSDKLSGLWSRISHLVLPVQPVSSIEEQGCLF
Chain of Neurogenic locus notch homolog protein 3 (Homo sapiens) (Q9UM47 whole entry, looked up): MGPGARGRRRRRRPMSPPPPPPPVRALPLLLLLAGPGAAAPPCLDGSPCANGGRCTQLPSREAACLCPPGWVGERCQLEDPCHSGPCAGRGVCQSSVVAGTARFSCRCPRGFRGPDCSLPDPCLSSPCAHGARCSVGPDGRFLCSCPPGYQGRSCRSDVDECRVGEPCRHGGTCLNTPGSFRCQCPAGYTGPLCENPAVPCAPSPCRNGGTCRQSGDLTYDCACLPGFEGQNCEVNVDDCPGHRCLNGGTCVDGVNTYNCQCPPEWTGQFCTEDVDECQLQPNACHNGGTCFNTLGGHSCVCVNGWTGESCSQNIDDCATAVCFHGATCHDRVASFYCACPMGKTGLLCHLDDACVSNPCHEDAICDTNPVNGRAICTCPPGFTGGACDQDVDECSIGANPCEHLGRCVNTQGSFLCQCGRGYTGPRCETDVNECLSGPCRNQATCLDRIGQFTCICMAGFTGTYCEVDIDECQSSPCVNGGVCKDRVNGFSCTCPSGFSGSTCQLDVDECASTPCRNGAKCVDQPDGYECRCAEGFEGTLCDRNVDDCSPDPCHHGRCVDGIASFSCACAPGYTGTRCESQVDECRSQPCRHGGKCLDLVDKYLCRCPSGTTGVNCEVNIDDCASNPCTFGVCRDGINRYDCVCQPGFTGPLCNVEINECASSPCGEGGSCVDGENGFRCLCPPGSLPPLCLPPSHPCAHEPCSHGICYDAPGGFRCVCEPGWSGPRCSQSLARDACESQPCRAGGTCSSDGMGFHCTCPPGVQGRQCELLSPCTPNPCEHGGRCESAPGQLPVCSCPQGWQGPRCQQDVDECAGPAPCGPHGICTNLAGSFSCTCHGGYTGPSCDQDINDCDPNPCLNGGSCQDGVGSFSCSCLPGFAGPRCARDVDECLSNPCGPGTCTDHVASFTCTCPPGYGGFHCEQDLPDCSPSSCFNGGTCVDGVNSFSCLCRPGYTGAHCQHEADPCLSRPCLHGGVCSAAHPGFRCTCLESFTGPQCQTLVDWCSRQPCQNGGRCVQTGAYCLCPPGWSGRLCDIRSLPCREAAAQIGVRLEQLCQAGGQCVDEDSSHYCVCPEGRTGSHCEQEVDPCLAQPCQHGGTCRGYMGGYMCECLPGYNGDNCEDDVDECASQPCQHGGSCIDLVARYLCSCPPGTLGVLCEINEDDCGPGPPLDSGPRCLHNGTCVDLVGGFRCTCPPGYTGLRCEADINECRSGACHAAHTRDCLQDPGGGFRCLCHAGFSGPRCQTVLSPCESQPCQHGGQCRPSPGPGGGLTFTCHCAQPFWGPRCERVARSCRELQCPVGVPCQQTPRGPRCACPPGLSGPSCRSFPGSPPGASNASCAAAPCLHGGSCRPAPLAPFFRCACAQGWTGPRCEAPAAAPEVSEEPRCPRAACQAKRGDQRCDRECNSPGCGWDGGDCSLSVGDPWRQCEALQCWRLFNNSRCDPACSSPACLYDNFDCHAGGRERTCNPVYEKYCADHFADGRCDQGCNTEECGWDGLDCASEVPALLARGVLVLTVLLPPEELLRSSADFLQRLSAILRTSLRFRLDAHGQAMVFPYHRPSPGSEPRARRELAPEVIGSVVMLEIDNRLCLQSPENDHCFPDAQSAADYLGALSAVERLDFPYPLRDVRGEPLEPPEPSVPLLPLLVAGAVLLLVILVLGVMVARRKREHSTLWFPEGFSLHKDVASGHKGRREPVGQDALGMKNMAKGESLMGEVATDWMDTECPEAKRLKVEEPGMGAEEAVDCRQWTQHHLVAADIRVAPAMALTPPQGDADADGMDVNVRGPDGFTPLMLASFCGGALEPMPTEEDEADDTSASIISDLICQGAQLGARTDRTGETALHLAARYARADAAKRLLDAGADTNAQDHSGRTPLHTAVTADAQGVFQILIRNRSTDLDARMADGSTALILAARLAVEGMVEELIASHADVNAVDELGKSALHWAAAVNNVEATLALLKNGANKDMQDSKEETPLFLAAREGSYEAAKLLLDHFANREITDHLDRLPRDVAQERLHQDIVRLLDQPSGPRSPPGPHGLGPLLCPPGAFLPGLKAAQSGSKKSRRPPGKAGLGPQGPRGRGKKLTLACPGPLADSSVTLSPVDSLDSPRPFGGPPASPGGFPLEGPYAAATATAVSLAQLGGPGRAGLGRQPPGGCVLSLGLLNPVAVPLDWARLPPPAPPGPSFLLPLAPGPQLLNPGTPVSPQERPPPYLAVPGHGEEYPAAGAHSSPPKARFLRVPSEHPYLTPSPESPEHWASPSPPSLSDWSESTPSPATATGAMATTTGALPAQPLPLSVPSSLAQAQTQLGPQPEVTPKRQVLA
Chain of Epidermal growth factor receptor (Homo sapiens) (P00533 whole entry, looked up): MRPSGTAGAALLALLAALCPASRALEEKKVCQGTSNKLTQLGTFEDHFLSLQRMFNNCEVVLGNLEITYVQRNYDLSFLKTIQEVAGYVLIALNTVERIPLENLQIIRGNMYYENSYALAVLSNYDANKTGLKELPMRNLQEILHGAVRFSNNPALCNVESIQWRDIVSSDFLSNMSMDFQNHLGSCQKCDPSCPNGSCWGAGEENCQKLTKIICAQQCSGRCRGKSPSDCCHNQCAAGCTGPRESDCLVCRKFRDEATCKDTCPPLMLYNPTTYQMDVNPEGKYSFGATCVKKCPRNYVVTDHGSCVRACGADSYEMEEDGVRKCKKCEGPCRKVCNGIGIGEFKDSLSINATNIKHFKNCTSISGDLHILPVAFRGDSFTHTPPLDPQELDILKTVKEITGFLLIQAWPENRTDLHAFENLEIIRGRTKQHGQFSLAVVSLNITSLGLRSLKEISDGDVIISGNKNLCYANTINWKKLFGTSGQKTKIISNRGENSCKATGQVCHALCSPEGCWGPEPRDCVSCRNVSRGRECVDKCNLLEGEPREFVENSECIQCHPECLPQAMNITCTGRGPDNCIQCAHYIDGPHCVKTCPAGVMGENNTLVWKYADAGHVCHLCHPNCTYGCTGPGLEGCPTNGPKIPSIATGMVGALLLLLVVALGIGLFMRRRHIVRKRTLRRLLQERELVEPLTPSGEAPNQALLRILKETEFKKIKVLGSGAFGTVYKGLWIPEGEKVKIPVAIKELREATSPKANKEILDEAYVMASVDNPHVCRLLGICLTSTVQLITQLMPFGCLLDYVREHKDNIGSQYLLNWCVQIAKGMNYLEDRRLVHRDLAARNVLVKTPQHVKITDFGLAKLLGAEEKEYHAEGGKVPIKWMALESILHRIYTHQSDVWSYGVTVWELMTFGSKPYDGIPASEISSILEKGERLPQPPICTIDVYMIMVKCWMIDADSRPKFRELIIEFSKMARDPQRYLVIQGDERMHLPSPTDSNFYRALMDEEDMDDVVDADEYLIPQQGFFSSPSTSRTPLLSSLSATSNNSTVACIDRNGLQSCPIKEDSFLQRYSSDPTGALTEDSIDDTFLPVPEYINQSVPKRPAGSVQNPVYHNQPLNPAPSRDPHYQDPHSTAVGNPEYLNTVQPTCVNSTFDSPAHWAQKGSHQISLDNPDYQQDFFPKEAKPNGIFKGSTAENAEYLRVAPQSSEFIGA

As for `C#CCCCON=C1C[C@@H](O)[C@@H](O)[C@@H]2[C@@H]3C(=O)N([C@@H](C)c4ccccc4)C(=O)[C@@H]3CC[C@H]12`, the composite z-score in assay [1] was found to be 0.37; in [5], 0.773; in [7] it was 0.0008; in assay [8] it was 0.573; in assay [9], 0.999; in assay [10], 0.207. Moreover, the composite z-score in assay [11] is 0.933; in [12] it was -0.253; in assay [13] it was -0.483; in assay [15], 0.478; in [16] it was 0.283; in [17], 0.474. Moreover, the composite z-score in [18] was 0.921; in assay [19], 0.618; in assay [20], 0.551. Further, the z-score in assay [2] is 0.45 (inactive); in assay [3], 0.347 (inactive); in assay [4] it was -0.418 (inactive); in assay [6], 0.229 (inactive); in assay [14], -1.28 (inactive).

As to `O=C1[C@H]2[C@H]3[C@H](O)[C@H](O)CC(=NO[C@@H]4O[C@H](CO)[C@@H](O)[C@H](O)[C@H]4O)[C@@H]3CC[C@H]2C(=O)N1Cc1ccc2c(c1)OCO2`, the composite z-score in assay [1] was 0.843; in assay [5], 1.55; in assay [7], -0.0991; in [8], 0.388; in assay [9], 0.786; in assay [10] it was -0.0007. For the same compound, the composite z-score in assay [11] was 0.456; in assay [12], -0.174; in assay [13], -0.576; in assay [15], 0.422; in [16] it was 0.708; in [17], 0.4. Also, the values for the composite z-score in assay [18], in [19] and in assay [20] were 0.521, 0.921 and -0.292, respectively. In addition, the z-score in assay [2] is -0.0622 (inactive); in assay [3], 0.374 (inactive); in assay [4] it was 0.35 (inactive); in assay [6] it was -0.244 (inactive); in [14] it was 0.0977 (inactive).

In the case of `COC(=O)[C@@H]1CC[C@H](C)[C@@H](c2ccc(C)cc2)N1C(=O)c1ccc(C=NOC(C)CN2CCCCc3nc(C)c(C)cc32)cc1` (stereo not given in full), the composite z-score is -0.066 in [1]; -0.0101 in [5]; -0.0332 in assay [7]; 0.149 in [8]; -0.145 in [9]; -0.0929 in assay [10]. Also, the composite z-score is 0.775 in assay [11]; -0.136 in assay [12]; 0.174 in assay [13]; 0.127 in assay [15]; -0.626 in assay [16]; 0.598 in assay [17]. In addition, the composite z-score came to 0.0406 in assay [18], 0.323 in assay [19] and 1.49 in assay [20]. In addition, the z-score in assay [2] is -0.632 (inactive); in [3] it was -11.8 (active); in assay [4], 0.325 (inactive); in [6], 0.829 (inactive); in assay [14], -0.423 (inactive).

For `CC(C)CON=C1C[C@@H](O)[C@@H](O)[C@@H]2[C@@H]3C(=O)N(Cc4ccccc4)C(=O)[C@@H]3CC[C@@H]12`, the composite z-score was 0.517 in assay [1]; 0.434 in [5]; -0.099 in assay [7]; 0.484 in assay [8]; 0.59 in assay [9]; -0.0679 in assay [10]. The composite z-score in assay [11] was -0.511; in [12], -0.278; in [13], -0.737; in assay [15], 0.5; in assay [16], 0.649; in assay [17], 0.571. Further, the composite z-score in assay [18] is 0.617; in assay [19] it was 0.836; in [20] it was -0.269. The z-score is -0.443 (inactive) in assay [2]; -0.264 (inactive) in [3]; -0.682 (inactive) in assay [4]; 0.354 (inactive) in assay [6]; -0.28 (inactive) in assay [14].

Take `O=C1[C@H]2[C@H]3[C@H](O)[C@H](O)CC(=NOCc4ccccc4)[C@@H]3CC[C@H]2C(=O)N1C1CCCCC1`: the composite z-score in assay [1] is 1.1; in assay [5], 1.32; in [7], -0.166; in assay [8], -0.129; in [9], 0.287; in assay [10] it was -0.13. Besides, the composite z-score in assay [11] is 0.991; in assay [12], -0.28; in assay [13], 0.218; in [15], -0.069; in assay [16], -0.0273; in assay [17], 0.0374. The values for the composite z-score in [18], in assay [19] and in [20] were -0.0832, -0.484 and -0.28, respectively. In addition, the z-score in assay [2] was 0.704 (inactive); in [3] it was -3.36 (inactive); in assay [4], 0.485 (inactive); in assay [6], 0.0212 (inactive); in assay [14], 0.568 (inactive).

Take `O=C1O[C@@H](c2ccccc2)[C@@H](c2ccccc2)N2[C@@H](c3ccc(OCCO)cc3)[C@]3(C(=O)Nc4ccc(C#CCCO)cc43)[C@@H](C(=O)N3CCCCCCC3)[C@H]12`: the composite z-score in [1] was 1.54; in [5], 3.83; in assay [7], 1.35; in [8], 1.39; in assay [9], 1.08; in assay [10], 0.249. Also, the composite z-score in [11] was determined as 1.85; in assay [12], 2.25; in assay [13] it was 1.13; in [15] it was 1.22; in assay [16], 1.32; in assay [17], 0.744. Besides, the composite z-score in assay [18] is 1.55; in assay [19], 1.78; in assay [20] it was 1.71. For the same compound, the z-score in [2] was 1.15 (inactive); in [3], -0.507 (inactive); in assay [4] it was 2.23 (inactive); in [6], 0.694 (inactive); in assay [14], -0.277 (inactive).

As for `COCCOC(=O)N1C(=O)[C@@]2(c3cc(C#CC4(O)CCCCCC4)ccc31)[C@H](C(=O)N1CCN(c3ncccn3)CC1)[C@H]1C(=O)O[C@H](c3ccccc3)[C@H](c3ccccc3)N1[C@@H]2c1ccc(OCCO)cc1`, the composite z-score in [1] was 1.53; in assay [5] it was 2.61; in assay [7], -0.0075; in [8], 1.64; in assay [9], 1.08; in assay [10], 0.0779. Also, the composite z-score in assay [11] is 1.4; in assay [12], 0.0932; in [13], -0.0616; in assay [15] it was 1.18; in [16], 1.3; in assay [17] it was 0.729. For the same compound, the results for the composite z-score in [18], in [19] and in assay [20] were 1.19, 0.738 and 0.274, respectively. The z-score was 2.12 (inactive) in assay [2]; 1.35 (inactive) in assay [3]; 5.93 (inactive) in assay [4]; 2.25 (inactive) in [6]; -0.702 (inactive) in [14].
